Screens as filed in PubChem.
Only some compounds are listed: those with a hit (about 7.5% of all), similar ones and a draw of the others.
Luc counter: blocks Kinase-Glo luciferase, a counter-screen artifact; Kinase-Glo luciferase, ATP luminescence, 8 min; Potency, µM (top dose mostly 38.3 µM), actives largely listed as inhibitors; hit rate 0.28% among 200,000; AID 1379; note: nearly all actives have a fitted effect of over 60% in size
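Luminescence was the read-out, taken after 8-minute incubation at ambient temperature. Luciferase turned over luciferin with 10 uM ATP in imidazole pH 7.2 buffer containing KCl, MgCl2, Tween 20 and BSA.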
NPC1 promoter act: activators of NPC1 promoter | Huh7 NPC1 promoter luciferase reporter, 24 h | hit rate 2.4% among 320,000 | Potency, µM (highest dose often 9.22 µM), usual class: activators; note: nearly all actives have a fitted effect of over 60% in size
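Huh7 reporter cells (NPC1 promoter driving luciferase) are dosed with compound for 24 h at 37 °C, 5% CO2; luciferase detection reagent is then added and luminescence measured after 10 min at ambient temperature.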
SMN2 splice up: increases expression of the SMN2 splice variant | HEK293 SMN2-luciferase splicing reporter, luminescence, 30-36 h | Potency, µM (series often up to 46.1 µM), usual class: activators | hit rate 2.8% among 210,000 | AID 1458; note: nearly all actives have a fitted effect of over 55% in size
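HEK293 cells carry an SMN2 minigene-luciferase reporter in which exon 7 inclusion puts luciferase in frame. Cells were seeded at 2000 cells/well, attached for 10-12 hours, then exposed to compounds for 30-36 hours at 37C before ONE-Glo luminescence.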
ELG1 genotoxic: induces genotoxicity in HEK293T cells with luciferase-tagged ELG1; HEK293T ELG1-luciferase reporter, luminescence, 16 h; Potency, µM (highest dose often 46 µM), hits mostly activators; hit rate 1.3% among 330,000; note: nearly all actives have a fitted effect of over 60% in size
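After overnight (16 hr) compound treatment at 37 °C, ELG1-luciferase HEK293T cells were lysed with ONE-Glo; luminescence quantified 30 min later at room temperature.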
FLuc modulator: inhibits or activates purified firefly luciferase, miR-21 counter-screen; P08659; purified FLuc, Km substrates, luminescence inhibition; Potency, µM (titrated, usually from 57.5 µM), most hits filed as inhibitors; hit rate 6.9% among 360,000; note: nearly all actives have a fitted effect of over 55% in size
Target sequence (P08659 whole entry, looked up): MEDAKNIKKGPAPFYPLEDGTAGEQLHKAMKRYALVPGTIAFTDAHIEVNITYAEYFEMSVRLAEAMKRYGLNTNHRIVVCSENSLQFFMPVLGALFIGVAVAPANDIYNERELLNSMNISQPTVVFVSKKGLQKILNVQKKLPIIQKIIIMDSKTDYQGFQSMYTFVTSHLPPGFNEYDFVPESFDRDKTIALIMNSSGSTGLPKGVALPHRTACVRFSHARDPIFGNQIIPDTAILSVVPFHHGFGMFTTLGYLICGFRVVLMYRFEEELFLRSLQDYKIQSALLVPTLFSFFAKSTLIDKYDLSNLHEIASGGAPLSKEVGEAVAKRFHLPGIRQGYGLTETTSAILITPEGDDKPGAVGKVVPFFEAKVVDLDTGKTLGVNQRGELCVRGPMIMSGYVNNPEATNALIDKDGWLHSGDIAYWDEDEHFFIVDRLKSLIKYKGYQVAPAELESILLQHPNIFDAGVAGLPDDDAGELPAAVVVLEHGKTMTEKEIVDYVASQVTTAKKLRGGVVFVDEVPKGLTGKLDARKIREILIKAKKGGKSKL
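Biochemical qHTS of compounds, final roughly 60 µM downward over six points, against 10 nM purified firefly luciferase using Km concentrations of substrates (10 uM D-luciferin, 10 uM ATP) in Tris acetate pH 7.5 buffer; luminescence output.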
Rab9 prom act: activators of Rab9 promoter; Huh7 Rab9 promoter-luciferase reporter, luminescence, 24 h; Potency, µM (highest dose often 9.22 µM), actives largely listed as activators; hit rate 2.8% among 320,000; note: nearly all actives have a fitted effect of over 60% in size
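Luciferase signal after 10 min detection reagent at ambient indicates Rab9 promoter upregulation; stably transfected Huh7 cells were treated 24 h with compound in DMSO at 37 °C, 5% CO2.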
A number is an active result; n = inactive; u = inconclusive; x = no result given. Calls come from the whole dose curve; as a rule, active = well fitted curve in the direction sought with a large enough effect; inconclusive = small, poorly fitted or top-dose-only effect, or another doubt; inactive = no such curve, though single readings can be large; an effect the other way counts as inactive or inconclusive.

SMILES	Luc counter	NPC1 promoter act	SMN2 splice up	ELG1 genotoxic	FLuc modulator	Rab9 prom act
O=C(N/N=C/c1ccc(Br)s1)c1ccco1	x	u	x	u	21µM	u
CCOC(=O)Cn1cc(/C=N/N2C(=O)C3C4C=CC(C4)C3C2=O)c2ccccc21 (stereo unspecified)	n	n	n	n	15µM	n
CC(C)(C)NC(=O)Nc1nnc(SCC(=O)NC2CCCCC2)s1	x	n	x	n	11µM	n
C/C(=N\NC(=O)Cc1cccn1C)c1ccco1	x	n	x	n	n	n
COc1cc(/C=N/NC(=O)C2=NNC(=O)C2C)ccc1O (stereo unspecified)	x	n	x	n	u	n
COc1ccc2c(=O)c3c(=O)n(Cc4ccco4)c(-c4ccco4)nc3oc2c1	n	n	n	n	u	n
CCN(C(=O)COC(=O)c1cccnc1Nc1ccccc1F)C1CCS(=O)(=O)C1 (stereo unspecified)	10µM	u	u	n	u	u
CCOc1cc(/C=N\Nc2nc(-c3ccc(C)cc3)c(NC(C)=O)s2)ccc1O	x	n	x	n	27µM	n
COc1c(Cl)cccc1-c1cn2ccc(C)cc2n1	x	1.3µM	x	u	0.67µM	0.56µM
Cc1nc2ccccn2c1C(=O)OCC#N	n	n	n	n	n	n
CC(C)c1nc(SCC(=O)NCC2CCCO2)c2c(=O)n(C)c(=O)n(C)c2n1 (stereo unspecified)	x	n	x	n	n	n
COc1ccccc1C(=O)Nc1cccc(-c2cn3ccsc3n2)c1	n	n	n	n	4.3µM	n
CC(C)(C)NC(=O)/C=C/c1ccc(C(F)(F)F)cc1	n	n	n	n	26.9µM	n
Cc1cccc(-c2nc(=S)c3c(o2)CCCC3)c1	n	1.41µM	11.2µM	u	3.38µM	1.41µM
O=C(NNc1nc2cc3c(cc2s1)OCCO3)c1ccc(F)cc1	n	n	n	n	u	n
Cc1ccc2c(CC(=O)N(Cc3ccc(Cl)cc3)Cc3ccco3)coc2c1	x	x	n	x	n	x
Cc1cccc(C)c1NC(=O)CNC(=O)CNC(=O)c1ccc2c(c1)OCO2	x	n	x	n	n	n
Cc1c(-c2nc(-c3ccc(C(C)(C)C)cc3)no2)n(C)oc1=O	x	u	x	u	11µM	u
O=C(CCc1nc2ccccc2[nH]1)NCc1ccc2c(c1)OCO2	n	n	n	n	n	n
CCS(=O)(=O)N1CCN(c2ccccc2F)CC1	n	n	n	n	n	n
CCC(C=C[C@@H]1OC(=O)C=C[C@H]1C)=C[C@H](C)CC=CC(C)=C[C@@H](C)C(=O)[C@@H](C)[C@H](O)[C@@H](C)CC(C)=CC(=O)O	n	x	x	x	x	x
O=C(Nc1ccc2sccc2c1)c1ccc(Cl)s1	n	1.41µM	7.08µM	1.46µM	0.675µM	1µM
O=C(CSC1=Nc2ccccc2C2=NC(CCC(=O)NC3CCCCC3)C(=O)N12)Nc1cccc(C(F)(F)F)c1 (stereo unspecified)	x	x	n	x	n	x
CCOC(=O)c1csc(-c2sccc2Br)n1	x	2.51µM	x	5.17µM	1.9µM	3.16µM
O=C(O)Cn1c(COc2ccc(Cl)cc2)nc2ccccc21	x	n	x	n	11µM	n
SMILES	Luc counter	NPC1 promoter act	SMN2 splice up	ELG1 genotoxic	FLuc modulator	Rab9 prom act
Cc1ccc(-c2nn(-c3ccccc3)cc2/C=N/NC(=O)c2ccc(Br)o2)cc1	n	n	n	n	10.7µM	n
O=C(Nc1ncc(Cc2ccccc2)s1)C1CCCO1 (stereo unspecified)	n	1.12µM	5.01µM	u	4.26µM	2.24µM
O=C(Nc1ncc2c(n1)-c1ccccc1CC2)c1ccccc1	n	n	n	n	u	n
Cc1ccc(NC(=O)c2ccccc2)cc1	n	2µM	14µM	u	6µM	2.2µM
CCCCOc1ccc(-c2nnc(-c3ccncc3)o2)cc1	x	u	x	u	12µM	3.98µM
CC(C)C(=O)Nc1ccc2nn(-c3ccccc3)nc2c1	n	0.224µM	7.94µM	1.16µM	0.675µM	0.141µM
O=C1CCC(C(=O)Nc2cccc3ccccc23)N1 (stereo unspecified)	n	n	7.94µM	n	n	n
COc1cc(/C=C/c2ccc3cccc(O)c3n2)c(Br)cc1O	x	n	x	u	u	n
CCc1ccccc1NC(=O)Nc1cccc(F)c1	n	n	n	n	u	n
CC(C)C(NCC(=O)Nc1ccccc1C(=O)NC1CC1)c1ccccc1 (stereo unspecified)	x	x	x	n	x	x
